# Screens as filed in PubChem BioAssay.
# Hits are enriched below; roughly 7.7% of the tested compounds scored in any of these assays.
# FMDV inh: blocks foot and mouth disease virus. FMDV antiviral cell-based qHTS. Potency, µM (titrated, usually from 57.9 µM), without a hit: at the top dose activity change, negative = inhibition, hits mostly inhibitors. 1.2% of 410,000 active. AID 1159524; calls by dose curve; tested in HEK293T cells; note: read-out not given here; potency is the fitted concentration of half-maximal effect; nearly all actives have a fitted effect of over 45% in size
# HCMV inh: blocks human cytomegalovirus replication; HFF cells, HCMV-luciferase reporter, 72 h; active compounds read low; AID 1259415; 4.5% of 410,000 active; activity change, negative = inhibition, % at 57.5 µM; in the data active = activity change below about -60%; inconclusive = no clear call, values can overlap the other calls; inactive = above about -39%
#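 Compounds were evaluated in HFFs infected with an HCMV luciferase reporter virus (MOI 1 PFU/cell). Luciferase in lysates collected 72 h post infection served as the replication measure.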
# TbPYK inhibitor: inhibitors of Trypanosoma brucei pyruvate kinase; TbPYK enzyme, Kinase-Glo Plus ATP luminescence, 45 min; 0.12% of 410,000 active; Q57TT1; Potency, µM (highest dose often 76.8 µM), for inactives: at the highest dose activity, negative = inhibition, most hits filed as inhibitors; note: potency is the fitted concentration of half-maximal effect; nearly all actives have a fitted effect of over 50% in size
#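 Glycolytic pyruvate kinase of T. brucei was incubated with substrate, test compound and 130 uM ADP for 45 minutes at room temperature. Luminescent Kinase-Glo Plus signal was measured after 10 minutes.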
# Sm TGR inh: blocks Schistosoma mansoni thioredoxin glutathione reductase | Potency, µM (doses to about 114 µM), without a hit: at the highest dose activity change, negative = inhibition, most hits filed as inhibitors | AID 485364 | 3% of 360,000 active | purified TGR, DTNB reduction, TNB absorbance 405 nm; note: potency is the fitted concentration of half-maximal effect; nearly all actives have a fitted effect of over 60% in size
#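 TGR 20 nM + NADPH 100 uM (dispensed conc.), cpd preinc 15 min RT; start with NADPH (500 uM addition) then DTNB (15 mM addition). Kinetic TNB absorbance, 405 nm filter. Four-parameter Hill fit across titration.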
# RE007 growth inh: less growth of the S. pombe RE007 Vpr strain; S. pombe RE007 Vpr strain, BacTiter-Glo ATP luminescence, 24 h; Potency, µM (doses to about 92.2 µM), for inactives: at the top dose activity change, negative = less growth, hits mostly inhibitors; 0.21% of 360,000 active; AID 651644; active = well fitted falling curve with a large enough effect; inconclusive = small, poorly fitted or top-dose-only effect; inactive = no such curve, though single readings can be large or run the other way; note: potency is the fitted concentration of half-maximal effect; nearly all actives have a fitted effect of over 50% in size
#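 Fission yeast strain RE007, carrying one chromosomally integrated HIV-1 vpr copy, was seeded at OD 0.01 in PMG+AL medium with 23 nL pinned compound. After 24 h at 30 °C and 99% humidity, viability was read by BacTiter-Glo luminescence.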
# Giardia FBPA inh: blocks Giardia fructose-bisphosphate aldolase activity; A8B2U2; 0.71% of 290,000 active; purified Giardia FBPA; Potency, µM (top dose mostly 59.6 µM), without a hit: at the top dose activity, negative = inhibition, usual class: inhibitors; note: potency is the fitted concentration of half-maximal effect; nearly all actives have a fitted effect of over 55% in size
# Target sequence (A8B2U2 whole entry, looked up): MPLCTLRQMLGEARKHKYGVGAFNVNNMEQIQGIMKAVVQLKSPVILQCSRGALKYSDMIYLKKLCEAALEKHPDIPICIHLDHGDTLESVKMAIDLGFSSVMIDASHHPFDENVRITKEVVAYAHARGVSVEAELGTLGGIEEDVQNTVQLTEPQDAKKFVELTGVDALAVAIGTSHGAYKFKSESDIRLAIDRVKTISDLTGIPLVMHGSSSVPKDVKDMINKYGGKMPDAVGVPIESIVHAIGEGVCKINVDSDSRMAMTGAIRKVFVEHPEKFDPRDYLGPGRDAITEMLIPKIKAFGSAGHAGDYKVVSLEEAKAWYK
#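 40 nM FBPA preincubated 10 min at RT with compound (up to 57.5 uM final), then substrate plus GAPDH/TPI/NAD/arsenate coupling and diaphorase/resazurin added. Fluorescence read after 20 min at RT, 525/598 nm.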
# An asterisk follows results filed as active; ? = inconclusive; / = no result given; [ ] = another dose, or the depositor's remark. Unless noted, calls come from the whole dose curve; as a rule, active = well fitted curve in the direction sought with a large enough effect; inconclusive = small, poorly fitted or top-dose-only effect, or another doubt; inactive = no such curve, though single readings can be large; an effect the other way counts as inactive or inconclusive. % is set by controls: 0 for no effect and ±100 for the full control effect.
SMILES,FMDV inh,HCMV inh,TbPYK inhibitor,Sm TGR inh,RE007 growth inh,Giardia FBPA inh
CCn1c(SCC(=O)c2cc(C)ccc2C)nc2cc(S(=O)(=O)N3CCOCC3)ccc21,-27%,-63*,-14%,-9%,/,2%
COc1ccc(CNC(=O)c2ccc3c(c2)nc2n3CCCCC2)c(OC)c1,43%,41,1%,-4%,/,/
O=C(NCc1ccc(Cl)cc1)c1ccc(NC(=O)N2CC3CCCN3c3ccccc32)cc1 (configuration not stated),-11%,-9,-12%,-20%,/,/
CCn1c(-c2ccco2)nc2ccccc21,51%,42,-7%,32µM*,-4%,-5%
CCOc1cc2[nH]c(=O)n(CCCCC(=O)N3CCN(c4ccccc4)CC3)c(=O)c2cc1OCC,?,-7,0%,2%,/,/
O=C(CCn1ccc2cc(S(=O)(=O)N3CCCC3)ccc21)NCc1ccccc1Br,-8%,-6,4%,4%,/,/
CC(=O)n1cc(CO)c2ccccc21,-15%,15,6%,-14%,-17%,14%
CC(=O)C(Sc1nccc(-c2cccs2)n1)C(C)=O,32%,41,-1%,-15%,?,18µM*
O=C1C=CC(=O)N1c1ccc2c(c1)Cc1cc(F)ccc1-2,-12%,-21,?,/,2.8µM*,/
O=C1NC(=O)C(=Cc2ccc(OCCOc3ccc([N+](=O)[O-])cc3)cc2)C(=O)N1,-16%,10,?,16µM*,5%,-10%
CCOC(=O)c1c(NC(C)=O)sc2c(OCC(O)CNC(C)(C)C)c(Br)ccc12 (configuration not stated),-11%,-85*,4%,0%,6%,0%
CCOC(=O)CSC(=S)NC(=O)c1ccc(OC)cc1,-16%,-87*,0%,8.9µM*,?,?
C=CCC(O)c1nc(C(=O)Nc2ccc(F)cc2)cs1 (configuration not stated),/,-14,/,/,/,/
COC(C(C)/C=C/CC(=O)OCCCc1ccccc1)C1CCCCC1 (configuration not stated),/,/,/,/,/,1%[12.9 µM]
COc1ccccc1NC(=S)N(Cc1ccco1)Cc1cc2cc(C)ccc2[nH]c1=O,-3%,-61*,2%,-5%,5%,1%
COC(=O)c1cc(NC(=O)c2ccccc2)c(=O)oc1C,16%,-34,-1%,-20%,-23%,3%
CC(C)c1ccc(C2CC(=O)N3CN(Cc4ccco4)CSC3=C2C#N)cc1 (configuration not stated),?,3,?,2.2µM*,23%,?
COc1ccccc1NC(=O)Nc1nc(CC(=O)NCc2c(F)cccc2F)cs1,-9%,-1,-8%,-1%,0%,/
CN(C)c1ccc(NC(=O)Cn2cc3c(n2)CCCC3)cc1,35%,-99*,-20%,-26%,1%,-14%
O=C(CSc1n[nH]c(=O)[nH]c1=O)c1ccccc1[N+](=O)[O-],-8%,0,-6%,45µM*,-5%,-9%
Cc1ccc(C(=O)CSc2nnc(-c3ccco3)n2CC2CCCO2)cc1 (configuration not stated),-2%,-7,-28%,20µM*,-4%,0%
C[C@H]1Cc2c(COc3ccccc3)nc3c(c2CO1)CN(C(=O)NCCc1c[nH]c2ccccc12)CC3,/,/,/,/,/,-6%[12.9 µM]
Cn1c(SCC(=O)Nc2ccccc2)nnc1-c1ccccc1,29%,-9,-2%,10%,/,/
Cc1ccccc1N1CC(O)(c2cccs2)[N+]2=C1CCCC2 (configuration not stated),-4%,-60*,3%,1%,3%,3%
Cc1cc(C(=O)N/N=C/c2ccc(O)c(O)c2O)c(C)n1-c1ccccc1,-7%,?,10%,40µM*,13%,16µM*
